In paper PMC7862700, “An all-to-all approach to the identification of sequence-specific readers for epigenetic DNA modifications on cytosine”:

Tests used:
Assay in all cases: DAPPL (digital affinity profiling via proximity ligation, sequencing); 10 mM Tris-HCl pH 7.5, 50 mM NaCl, 1 mM DTT, 4% glycerol, room temperature, 30 min; GST-TFs on glutathione beads, 16-mer random dsDNA library, 0.1% formaldehyde crosslink after washing; high values mean tight binding
Settings in all cases: protein: recombinant; tags: N-terminal GST; dsDNA, one strand shown
ELK1 = target: T1, ELK1 (Homo sapiens, UniProt P19419 1-428)
T1 sequence: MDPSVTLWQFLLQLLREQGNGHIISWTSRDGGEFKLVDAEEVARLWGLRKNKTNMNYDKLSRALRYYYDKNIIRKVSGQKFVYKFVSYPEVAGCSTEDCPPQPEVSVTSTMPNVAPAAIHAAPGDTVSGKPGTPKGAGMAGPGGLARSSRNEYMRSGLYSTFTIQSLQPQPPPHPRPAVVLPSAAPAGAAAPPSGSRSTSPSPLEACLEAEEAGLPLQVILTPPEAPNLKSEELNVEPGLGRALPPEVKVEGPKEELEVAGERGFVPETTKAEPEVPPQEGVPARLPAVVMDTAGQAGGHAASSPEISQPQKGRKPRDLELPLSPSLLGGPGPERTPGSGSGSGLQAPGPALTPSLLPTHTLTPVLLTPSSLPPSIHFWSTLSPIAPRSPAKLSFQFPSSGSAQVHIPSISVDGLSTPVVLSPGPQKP
Method in brief: (§1)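 Beads coated with glutathione captured GST-fused human transcription factors that had been expressed in yeast, and the factors were then given DNA barcodes and pooled with a tag-only sample. The pools were incubated with 200 nmole of a random double-stranded 16-mer DNA library in Tris/NaCl/DTT/glycerol buffer for 30 min at room temperature, washed, crosslinked with 0.1% formaldehyde and proximity-ligated with BsaI/T4 ligase at 37 °C for 1 h. PCR amplification and Illumina NextSeq500 sequencing came last. Binding signal is each hexamer's read frequency for a factor divided by its frequency for the tag-only sample.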

ERG = target: T2, ERG (Homo sapiens, UniProt P11308 1-479)
T2 sequence: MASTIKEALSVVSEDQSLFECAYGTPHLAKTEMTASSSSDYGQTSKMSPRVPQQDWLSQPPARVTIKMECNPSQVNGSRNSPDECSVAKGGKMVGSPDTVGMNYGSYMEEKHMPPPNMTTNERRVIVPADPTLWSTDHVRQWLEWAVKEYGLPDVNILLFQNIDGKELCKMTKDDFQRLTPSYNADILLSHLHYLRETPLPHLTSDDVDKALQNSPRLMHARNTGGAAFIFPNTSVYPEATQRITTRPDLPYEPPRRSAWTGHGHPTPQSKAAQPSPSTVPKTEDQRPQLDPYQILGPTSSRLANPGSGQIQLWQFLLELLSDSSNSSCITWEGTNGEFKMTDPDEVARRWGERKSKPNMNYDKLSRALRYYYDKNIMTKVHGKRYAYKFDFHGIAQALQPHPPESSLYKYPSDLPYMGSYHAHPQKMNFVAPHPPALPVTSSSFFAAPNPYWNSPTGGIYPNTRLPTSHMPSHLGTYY
Method in brief: as §1

ELF1 = ELF1 (Homo sapiens, UniProt P32519 1-619)
ELF1, sequence (P32519 whole entry): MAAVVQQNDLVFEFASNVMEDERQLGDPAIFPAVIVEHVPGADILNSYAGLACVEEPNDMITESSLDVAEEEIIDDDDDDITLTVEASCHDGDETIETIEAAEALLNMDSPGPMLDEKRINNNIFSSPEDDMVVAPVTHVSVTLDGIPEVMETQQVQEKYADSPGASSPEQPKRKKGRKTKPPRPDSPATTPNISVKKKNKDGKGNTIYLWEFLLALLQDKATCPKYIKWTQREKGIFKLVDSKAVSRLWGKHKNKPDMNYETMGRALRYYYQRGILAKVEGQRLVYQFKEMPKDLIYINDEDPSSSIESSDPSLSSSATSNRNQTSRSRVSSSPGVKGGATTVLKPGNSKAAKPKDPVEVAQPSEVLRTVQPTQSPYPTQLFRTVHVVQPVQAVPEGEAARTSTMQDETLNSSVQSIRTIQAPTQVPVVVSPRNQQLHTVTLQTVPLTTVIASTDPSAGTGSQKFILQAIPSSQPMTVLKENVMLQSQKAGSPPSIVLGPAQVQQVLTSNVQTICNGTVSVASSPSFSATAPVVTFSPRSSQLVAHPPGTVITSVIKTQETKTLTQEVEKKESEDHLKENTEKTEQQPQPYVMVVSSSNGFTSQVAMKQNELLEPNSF
Method in brief: as §1

EHF = target: T3, EHF (Homo sapiens, UniProt Q9NZC4 1-300)
T3 sequence: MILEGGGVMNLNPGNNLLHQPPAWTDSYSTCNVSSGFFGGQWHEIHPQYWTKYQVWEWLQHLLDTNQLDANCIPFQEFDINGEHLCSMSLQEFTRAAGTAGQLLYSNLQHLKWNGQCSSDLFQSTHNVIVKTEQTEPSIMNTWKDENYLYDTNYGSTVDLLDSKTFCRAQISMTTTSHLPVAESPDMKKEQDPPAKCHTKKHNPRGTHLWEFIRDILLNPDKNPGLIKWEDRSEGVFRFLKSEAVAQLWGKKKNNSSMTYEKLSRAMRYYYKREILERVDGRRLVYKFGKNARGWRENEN
Method in brief: as §1

SPIC = target: T4, SPIC (Homo sapiens, UniProt Q8N5J4 1-248)
T4 sequence: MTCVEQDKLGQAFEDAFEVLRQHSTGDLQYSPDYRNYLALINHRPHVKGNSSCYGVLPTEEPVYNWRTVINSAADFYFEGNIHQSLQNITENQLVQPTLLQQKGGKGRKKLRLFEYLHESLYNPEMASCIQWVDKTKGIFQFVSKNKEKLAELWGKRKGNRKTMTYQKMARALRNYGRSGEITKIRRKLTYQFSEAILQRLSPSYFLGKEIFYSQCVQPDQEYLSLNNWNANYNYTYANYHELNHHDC
Method in brief: as §1

ELF4 = ELF4 (Homo sapiens, UniProt Q99607 1-663)
ELF4, sequence (Q99607 whole entry): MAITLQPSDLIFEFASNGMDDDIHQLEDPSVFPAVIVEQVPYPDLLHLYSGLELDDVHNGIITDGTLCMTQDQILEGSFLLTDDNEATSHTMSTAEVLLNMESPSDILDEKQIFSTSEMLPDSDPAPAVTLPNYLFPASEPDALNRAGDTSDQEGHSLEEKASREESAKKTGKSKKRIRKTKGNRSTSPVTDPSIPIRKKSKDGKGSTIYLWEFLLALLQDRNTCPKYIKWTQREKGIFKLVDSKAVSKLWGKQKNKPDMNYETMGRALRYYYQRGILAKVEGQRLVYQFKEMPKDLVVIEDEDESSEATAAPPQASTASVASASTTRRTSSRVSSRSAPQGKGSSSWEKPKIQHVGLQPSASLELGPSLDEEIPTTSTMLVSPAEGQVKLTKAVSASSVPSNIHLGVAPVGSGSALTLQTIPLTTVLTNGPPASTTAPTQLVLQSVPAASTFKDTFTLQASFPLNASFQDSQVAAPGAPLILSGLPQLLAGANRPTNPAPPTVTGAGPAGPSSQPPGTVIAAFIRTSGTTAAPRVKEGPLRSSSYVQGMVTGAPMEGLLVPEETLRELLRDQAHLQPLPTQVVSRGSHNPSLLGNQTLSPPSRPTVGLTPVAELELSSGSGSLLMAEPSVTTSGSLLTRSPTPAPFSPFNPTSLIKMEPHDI
Method in brief: as §1

ELK4 = target: T5, ELK4 (Homo sapiens, UniProt P28324-2 1-405)
T5 sequence: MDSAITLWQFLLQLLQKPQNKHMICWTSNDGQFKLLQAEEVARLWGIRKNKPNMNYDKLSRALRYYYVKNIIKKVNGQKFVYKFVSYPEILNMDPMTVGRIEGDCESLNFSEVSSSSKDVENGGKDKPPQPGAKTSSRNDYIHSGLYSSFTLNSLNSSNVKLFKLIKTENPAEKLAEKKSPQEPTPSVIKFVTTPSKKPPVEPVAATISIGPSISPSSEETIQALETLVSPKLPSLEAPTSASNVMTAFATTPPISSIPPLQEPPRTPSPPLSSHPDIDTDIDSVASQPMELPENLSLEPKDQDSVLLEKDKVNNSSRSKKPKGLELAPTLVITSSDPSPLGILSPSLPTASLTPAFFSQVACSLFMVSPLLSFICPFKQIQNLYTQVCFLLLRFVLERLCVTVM
Method in brief: as §1

ELF3 = target: T6, ELF3 (Homo sapiens, UniProt P78545 1-371)
T6 sequence: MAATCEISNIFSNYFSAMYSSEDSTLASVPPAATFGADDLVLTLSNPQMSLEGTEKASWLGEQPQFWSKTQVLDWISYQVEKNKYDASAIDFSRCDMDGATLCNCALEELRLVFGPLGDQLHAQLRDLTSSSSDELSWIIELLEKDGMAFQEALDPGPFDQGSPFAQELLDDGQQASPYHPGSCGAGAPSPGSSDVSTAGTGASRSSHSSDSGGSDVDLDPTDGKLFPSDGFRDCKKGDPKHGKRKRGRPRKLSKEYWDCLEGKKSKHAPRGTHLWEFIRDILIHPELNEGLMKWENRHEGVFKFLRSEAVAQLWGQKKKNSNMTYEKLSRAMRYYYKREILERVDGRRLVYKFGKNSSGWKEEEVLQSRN
Method in brief: as §1

ETV1 = ETV1 (Homo sapiens, UniProt P50549 1-477)
ETV1, sequence (P50549 whole entry): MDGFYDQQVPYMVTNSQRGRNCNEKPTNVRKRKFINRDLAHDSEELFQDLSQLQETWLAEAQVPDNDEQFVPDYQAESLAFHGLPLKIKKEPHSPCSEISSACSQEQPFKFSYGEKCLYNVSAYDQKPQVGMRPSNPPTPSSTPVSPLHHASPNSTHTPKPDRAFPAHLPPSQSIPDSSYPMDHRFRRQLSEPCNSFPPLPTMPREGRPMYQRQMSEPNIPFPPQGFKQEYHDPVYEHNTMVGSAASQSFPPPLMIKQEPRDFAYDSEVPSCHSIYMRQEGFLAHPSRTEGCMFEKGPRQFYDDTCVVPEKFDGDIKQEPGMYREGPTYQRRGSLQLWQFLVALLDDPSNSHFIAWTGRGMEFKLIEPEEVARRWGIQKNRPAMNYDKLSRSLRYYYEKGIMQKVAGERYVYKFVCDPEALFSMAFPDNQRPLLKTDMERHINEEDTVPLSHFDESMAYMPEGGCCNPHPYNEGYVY
Method in brief: as §1

ETV3L = target: T7, ETV3L (Homo sapiens, UniProt Q6ZN32 1-361)
T7 sequence: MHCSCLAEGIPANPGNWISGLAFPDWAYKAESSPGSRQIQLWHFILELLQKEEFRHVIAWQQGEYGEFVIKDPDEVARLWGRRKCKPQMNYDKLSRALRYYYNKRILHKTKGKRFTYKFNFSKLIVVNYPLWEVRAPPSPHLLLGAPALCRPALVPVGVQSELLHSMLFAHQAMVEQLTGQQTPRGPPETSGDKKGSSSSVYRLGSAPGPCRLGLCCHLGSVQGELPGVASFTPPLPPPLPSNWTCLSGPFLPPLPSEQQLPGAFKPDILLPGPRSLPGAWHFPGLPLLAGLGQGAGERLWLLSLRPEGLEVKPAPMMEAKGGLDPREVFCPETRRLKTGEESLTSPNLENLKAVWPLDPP
Method in brief: as §1

ETS2 = target: T8, ETS2 (Homo sapiens, UniProt P15036 1-469)
T8 sequence: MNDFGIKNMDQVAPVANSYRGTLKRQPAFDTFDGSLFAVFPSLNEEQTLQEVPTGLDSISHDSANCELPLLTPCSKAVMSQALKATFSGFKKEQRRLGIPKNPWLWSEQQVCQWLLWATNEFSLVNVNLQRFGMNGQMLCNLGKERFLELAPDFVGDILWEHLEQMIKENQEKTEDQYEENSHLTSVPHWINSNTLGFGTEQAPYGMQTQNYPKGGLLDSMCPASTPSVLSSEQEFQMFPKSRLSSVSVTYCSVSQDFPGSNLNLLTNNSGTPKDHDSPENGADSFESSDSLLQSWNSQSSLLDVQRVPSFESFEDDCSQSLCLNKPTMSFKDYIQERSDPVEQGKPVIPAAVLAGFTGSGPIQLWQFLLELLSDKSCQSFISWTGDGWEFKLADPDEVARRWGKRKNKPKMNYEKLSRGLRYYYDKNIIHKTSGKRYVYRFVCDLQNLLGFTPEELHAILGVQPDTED
Method in brief: as §1

ETV3 = target: T9, ETV3 (Homo sapiens, UniProt P41162-2 1-143)
T9 sequence: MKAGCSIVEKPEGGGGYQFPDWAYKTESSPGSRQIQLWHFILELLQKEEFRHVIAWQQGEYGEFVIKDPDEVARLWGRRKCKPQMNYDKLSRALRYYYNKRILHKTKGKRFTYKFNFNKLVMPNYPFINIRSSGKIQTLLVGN
Method in brief: as §1

ETV6 = ETV6 (Homo sapiens, UniProt P41212 1-452)
ETV6, sequence (P41212 whole entry): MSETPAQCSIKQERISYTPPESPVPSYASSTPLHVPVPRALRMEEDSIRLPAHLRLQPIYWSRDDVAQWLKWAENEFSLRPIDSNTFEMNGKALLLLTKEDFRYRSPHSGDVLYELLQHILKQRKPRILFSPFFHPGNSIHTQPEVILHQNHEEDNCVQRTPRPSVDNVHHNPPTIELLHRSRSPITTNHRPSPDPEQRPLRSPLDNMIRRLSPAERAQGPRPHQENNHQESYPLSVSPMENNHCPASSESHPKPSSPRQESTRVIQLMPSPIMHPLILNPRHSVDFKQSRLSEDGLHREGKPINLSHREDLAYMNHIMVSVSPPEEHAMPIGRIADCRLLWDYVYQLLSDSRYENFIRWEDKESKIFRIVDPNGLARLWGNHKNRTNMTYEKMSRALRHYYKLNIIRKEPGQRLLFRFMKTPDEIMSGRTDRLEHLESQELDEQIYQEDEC
Method in brief: as §1

Sequence | binding signal (ELK1) | binding signal (ERG) | binding signal (ELF1) | binding signal (EHF) | binding signal (SPIC) | binding signal (ELF4) | binding signal (ELK4) | binding signal (ELF3) | binding signal (ETV1) | binding signal (ETV3L) | binding signal (ETS2) | binding signal (ETV3) | binding signal (ETV6)
CCCCAG | 1 fold enrichment (6-mer frequency, TF over GST control) | 1.05 fold enrichment (6-mer frequency, TF over GST control) | 1.04 fold enrichment (6-mer frequency, TF over GST control) | 1 fold enrichment (6-mer frequency, TF over GST control) | 1.14 fold enrichment (6-mer frequency, TF over GST control) | 1.04 fold enrichment (6-mer frequency, TF over GST control) | 1.24 fold enrichment (6-mer frequency, TF over GST control) | 1.16 fold enrichment (6-mer frequency, TF over GST control) | 1.11 fold enrichment (6-mer frequency, TF over GST control) | 1.11 fold enrichment (6-mer frequency, TF over GST control) | 1.04 fold enrichment (6-mer frequency, TF over GST control) | 1.07 fold enrichment (6-mer frequency, TF over GST control) | 1.03 fold enrichment (6-mer frequency, TF over GST control)
GTAAGC |  |  |  |  | 1.01 fold enrichment (6-mer frequency, TF over GST control) |  |  |  |  |  |  |  | 
